Experimental data taken from PubChem BioAssay (NCATS).
Results filed as inconclusive are left out. Where a call stands in place of a potency, no number is given. The source made the active and inactive calls. Calls follow the shape of the dose curve; as a rule, active = well fitted inhibition curve with a large enough effect; inconclusive = small, poorly fitted or top-dose-only effect; inactive = flat fitted curve, though single readings scatter.
Potency is read from the fitted curve at half-maximal effect.

What follows are molecules tested on CP335 (assay: qHTS profiling for inhibitors of Plasmodium falciparum proliferation (AID 504749; also: nearly all actives have a fitted effect of over 60% in size)). Settings: P. falciparum in erythrocytes, SYBR Green DNA, 72 h; series mostly up to 28.7 µM.
Method in brief: (§1)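 SYBR Green fluorescence (ex 485 nm, em 535 nm) reports parasite DNA after 72 h compound exposure of infected red cells at 0.3% parasitemia, 2.5% hematocrit; signal normalized to 0.29 uM artemisinin and vehicle wells.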
For CCCCC[C@H](O)/C=C/[C@H]1[C@H](O)CC(=O)[C@@H]1C/C=C\CCCC(=O)O, the Potency was “inactive”.
In the case of C(=C\c1ccncc1)/c1ccccc1, the Potency is reported as “inactive”.
O=C1N=C2SCCN2C(=O)C1Cc1ccc(Cl)cc1 (centres undefined) was tested, and the Potency was “inactive”.
With CCCCCCCCCCCC(=O)N(CCO)CCO the Potency was “inactive”.
For Cc1nc(NS(=O)(=O)c2ccc(N)cc2)nc(C)c1Br, the Potency was “inactive”.
For O=c1[nH]c(=O)n([C@H]2C[C@H](O)[C@@H](CO)O2)cc1/C=C/Br, the Potency was “inactive”.
CC12CCC(C[N+](C)(CCC[N+](C)(C)C)C1)C2(C)C (centres undefined) was tested, and the Potency was “inactive”.
With CC(C)NCC(O)COc1ccccc1-n1cccc1 (centres undefined) the Potency was “inactive”.
With F[Si-2](F)(F)(F)(F)F the Potency was “inactive”.
For CN(Cc1ccccc1)Cc1ccccc1, the Potency was “inactive”.
For O=[n+]1ccn([O-])c2ccccc21, the Potency was “inactive”.
OCC(O)CO was tested, and the Potency was “inactive”.
For CC(=O)NCCCS(=O)(=O)O, the Potency was “inactive”.
CCN(CC)CCOc1ccc2nc(N(C)C)sc2c1 was tested, and the Potency was “inactive”.
Cc1cccc(Nc2ncccc2C(=O)O)c1C was tested, and the Potency was “inactive”.
In the case of CCCCC(CC)CCC(CC(C)C)OS(=O)(=O)O (centres undefined), the Potency is reported as “inactive”.
For C[C@H](N)C(=O)N[C@@H](C)P(=O)(O)O, the Potency was “inactive”.
In the case of CO/N=C(\C(=O)N[C@@H]1C(=O)N2C(C(=O)[O-])=C(C[n+]3cccc4c3CCC4)CS[C@H]12)c1csc(N)n1, the Potency is reported as “inactive”.
Cc1cc(-c2ccc(N=Nc3ccc4c(S(=O)(=O)O)cc(S(=O)(=O)O)c(N)c4c3O)c(C)c2)ccc1N=Nc1ccc2c(S(=O)(=O)O)cc(S(=O)(=O)O)c(N)c2c1O was tested, and the Potency was “inactive”.
In the case of CCC(C(=O)NC(N)=O)c1ccccc1 (centres undefined), the Potency is reported as “inactive”.
With Cn1cc(NC(=O)c2cc(NC(=O)c3cc(NC=O)cn3C)cn2C)cc1C(=O)NCCC(=N)N the Potency was 8.49 µM (active).
In the case of CCc1ncnc2cc(OC)c(OC)cc12, the Potency is reported as “inactive”.
O[C@@H]([C@H](O)[C@H](O)CBr)[C@H](O)CBr was tested, and the Potency was “inactive”.
With O=[N+]([O-])c1c(Cl)cccc1-c1c[nH]cc1Cl the Potency was “inactive”.
C[C@@](Cc1ccc(O)c(O)c1)(NN)C(=O)O was tested, and the Potency was “inactive”.
CC(=O)Oc1cc(C(F)(F)F)ccc1C(=O)O was tested, and the Potency was “inactive”.
In the case of CCCCC, the Potency is reported as “inactive”.
With O=P(O)(O)CP(=O)(O)O the Potency was “inactive”.
CCCCC[C@H](O)/C=C/[C@@H]1[C@H]2C/C(=C/CCCC(=O)O)O[C@H]2C[C@H]1O was tested, and the Potency was “inactive”.
C[Si](C)(C)O[Si](C)(C)C was tested, and the Potency was “inactive”.
In the case of O.O.O.O.O.O.O.O=S(=O)([O-])[O-].[Co+2], the Potency is reported as 6.75 µM (active).
CCOC(=O)c1c[nH]c2cc(OCC(C)C)c(OCC(C)C)cc2c1=O was tested, and the Potency was 0.0675 µM (active).

Each molecule was assayed on DFO2036 in the same assay as above. Settings: P. falciparum in erythrocytes, SYBR Green DNA, 72 h; series mostly up to 28.7 µM.
Method in brief: as §1
CCCCC[C@H](O)/C=C/[C@H]1[C@H](O)CC(=O)[C@@H]1C/C=C\CCCC(=O)O was tested, and the Potency was “inactive”.
With O=C(CCCN1CCC(C(=O)c2ccc(F)cc2)CC1)c1ccc(F)cc1 the Potency was “inactive”.
In the case of C(=C\c1ccncc1)/c1ccccc1, the Potency is reported as “inactive”.
O=C1N=C2SCCN2C(=O)C1Cc1ccc(Cl)cc1 (centres undefined) was tested, and the Potency was “inactive”.
With CCCCCCCCCCCC(=O)N(CCO)CCO the Potency was “inactive”.
In the case of Cc1nc(NS(=O)(=O)c2ccc(N)cc2)nc(C)c1Br, the Potency is reported as “inactive”.
O=c1[nH]c(=O)n([C@H]2C[C@H](O)[C@@H](CO)O2)cc1/C=C/Br was tested, and the Potency was “inactive”.
CC12CCC(C[N+](C)(CCC[N+](C)(C)C)C1)C2(C)C (centres undefined) was tested, and the Potency was “inactive”.
In the case of Oc1cccc(O)c1O, the Potency is reported as “inactive”.
In the case of CC(C)NCC(O)COc1ccccc1-n1cccc1 (centres undefined), the Potency is reported as “inactive”.
For F[Si-2](F)(F)(F)(F)F, the Potency was “inactive”.
CN(Cc1ccccc1)Cc1ccccc1 was tested, and the Potency was “inactive”.
With O=[n+]1ccn([O-])c2ccccc21 the Potency was “inactive”.
For OCC(O)CO, the Potency was “inactive”.
CC(=O)NCCCS(=O)(=O)O was tested, and the Potency was “inactive”.
With CCN(CC)CCOc1ccc2nc(N(C)C)sc2c1 the Potency was “inactive”.
For Cc1cccc(Nc2ncccc2C(=O)O)c1C, the Potency was “inactive”.
For CCCCC(CC)CCC(CC(C)C)OS(=O)(=O)O (centres undefined), the Potency was “inactive”.
C[C@H](N)C(=O)N[C@@H](C)P(=O)(O)O was tested, and the Potency was “inactive”.
CC(=O)Nc1ccc(NC(=S)NC(=O)c2ccc(C(C)(C)C)cc2)cc1 was tested, and the Potency was “inactive”.
For CN1CCc2c(c3ccccc3n2Cc2ccccc2)C1, the Potency was “inactive”.
For CO/N=C(\C(=O)N[C@@H]1C(=O)N2C(C(=O)[O-])=C(C[n+]3cccc4c3CCC4)CS[C@H]12)c1csc(N)n1, the Potency was “inactive”.
Cc1cc(-c2ccc(N=Nc3ccc4c(S(=O)(=O)O)cc(S(=O)(=O)O)c(N)c4c3O)c(C)c2)ccc1N=Nc1ccc2c(S(=O)(=O)O)cc(S(=O)(=O)O)c(N)c2c1O was tested, and the Potency was “inactive”.
With CCC(C(=O)NC(N)=O)c1ccccc1 (centres undefined) the Potency was “inactive”.
For CCc1ncnc2cc(OC)c(OC)cc12, the Potency was “inactive”.
Cc1ncc(C[n+]2csc(CCO)c2C)c(N)n1 was tested, and the Potency was “inactive”.
O[C@@H]([C@H](O)[C@H](O)CBr)[C@H](O)CBr was tested, and the Potency was “inactive”.
O=[N+]([O-])c1c(Cl)cccc1-c1c[nH]cc1Cl was tested, and the Potency was “inactive”.
For C[C@@](Cc1ccc(O)c(O)c1)(NN)C(=O)O, the Potency was “inactive”.
CC(=O)Oc1cc(C(F)(F)F)ccc1C(=O)O was tested, and the Potency was “inactive”.
For CCCCC, the Potency was “inactive”.
With O=P(O)(O)CP(=O)(O)O the Potency was “inactive”.
For CCCCC[C@H](O)/C=C/[C@@H]1[C@H]2C/C(=C/CCCC(=O)O)O[C@H]2C[C@H]1O, the Potency was “inactive”.
With C[Si](C)(C)O[Si](C)(C)C the Potency was “inactive”.
For O.O.O.O.O.O.O.O=S(=O)([O-])[O-].[Co+2], the Potency was 11.2 µM (active).
In the case of Cc1c(C)c2c(c(C)c1OC(=O)CCC(=O)O)CC[C@@](C)(CCC[C@H](C)CCC[C@H](C)CCCC(C)C)O2, the Potency is reported as “inactive”.
For CCOC(=O)c1c[nH]c2cc(OCC(C)C)c(OCC(C)C)cc2c1=O, the Potency was 0.1 µM (active).
